# Assay outcomes (PubChem)
# Pf growth 48h – inhibits P. falciparum growth in the first generation, 48 h; 5.9% of 310,000 active; Potency, µM (doses to about 28.7 µM), for inactives: top-dose activity change, negative = inhibition, hits mostly inhibitors; P. falciparum luciferase growth in erythrocytes, 48 h; AID 504832; also: potency is read from the fitted curve at half-maximal effect; % is scaled to controls: 0 for no effect and ±100 for the full control effect
#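 Here the parasites carry a stable luciferase gene and grow inside erythrocytes in Albumax-based RPMI medium with compound for one erythrocytic cycle. Activity is scored as loss of luminescent signal.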
# Sm TGR inh – blocks Schistosoma mansoni thioredoxin glutathione reductase | Q962Y6 | purified TGR, DTNB reduction, TNB absorbance 405 nm | AID 485364 | 3% of 360,000 active | Potency, µM (series often up to 114 µM), for inactives: at the highest dose activity change, negative = inhibition, most hits filed as inhibitors; also: potency is read from the fitted curve at half-maximal effect; % is scaled to controls: 0 for no effect and ±100 for the full control effect; nearly all actives have a fitted effect of over 60% in size
#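 First, TGR (20 nM dispensed) and NADPH were mixed with compound. Second, a 15 min room-temperature incubation followed. Third, further NADPH and then DTNB were added to start the reaction. Finally, TNB absorbance was monitored kinetically.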
# Pf growth 96h – P. falciparum growth inhibition at 96 hour, primary screen for plastid delayed-death inhibitors. 6.9% of 320,000 active. Potency, µM (doses to about 28.7 µM), for inactives: at the top dose activity change, negative = inhibition, usual class: inhibitors. P. falciparum luciferase reporter growth, 96 h. AID 504834; also: potency is read from the fitted curve at half-maximal effect; % is scaled to controls: 0 for no effect and ±100 for the full control effect
#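 Delayed-death screen, second-generation endpoint: infected erythrocytes, 2% hematocrit, 0.05% parasitemia final; 96 hours at 37 C, 5% CO2; luciferase detection reagent; luminescence decrease equals reduced growth.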
# Shiga inhibitor – blocks Shiga toxin action in Vero cells; AID 2315; 9.2% of 290,000 active; Vero cells, Shiga toxin protein synthesis inhibition reporter; inhibition, % at 38.7 µM; in the data active = inhibition mostly above about 28%, no sharp cut-off; inactive = mostly below about 43%; also: 0% is about no effect
# CHX counter – counter-screen for Shiga toxin inhibitors: cycloheximide protein synthesis inhibition; cell reporter, cycloheximide protein synthesis inhibition counterscreen; max response, %; 12% of 300,000 active; AID 2314; in the data active = max response mostly above about 13%, no sharp cut-off; inactive = mostly below about 14%; also: read at 38.3 µM for the half of the compounds with a filed dose; 0% is about no effect
# NS1 inh – influenza NS1 inhibition; Potency, µM (series often up to 46.1 µM), for inactives: top-dose activity, positive = more growth; 0.4% of 270,000 active; calls by dose curve; also: potency is read from the fitted curve at half-maximal effect; actives are rising curves; nearly all actives have a fitted effect of over 50% in size
#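 A cell-based growth assay was used: compounds that relieve NS1-induced slow growth of budding yeast raise OD600. Assay medium was yeast nitrogen base with ammonium sulphate and -URA supplement, pH 6.0, with 2% galactose.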
# Numbers without * were called inactive; ? = inconclusive; · = no result given; [ ] = dose if it differs, or a comment. Shown are actives, neighbours in structure and some others; about 21% of the full set was active somewhere. Unless noted, calls follow the shape of the dose curve; as a rule, active = well fitted curve in the direction sought with a large enough effect; inconclusive = small, poorly fitted or top-dose-only effect, or another doubt; inactive = no such curve, though single readings can be large; an effect the other way counts as inactive or inconclusive.
SMILES,Pf growth 48h,Sm TGR inh,Pf growth 96h,Shiga inhibitor,CHX counter,NS1 inh
CCCc1nc2ccc(Br)cc2c(=O)n1-c1ccc([N+](=O)[O-])c(C(F)(F)F)c1,12µM*,-4%,34%,20,10,0%
O=C(NNC(=O)c1sccc1-n1cccc1)c1cccs1,30%,4%,8%,-6,-6,15%
O=C(Nc1ccncc1)c1ccc(F)cc1,·,6%,5.2µM*,4,8,-28%
CCN1CCN(C(c2cccs2)C(C)NC(=O)c2ccccc2)CC1 (stereo not drawn),-9%,6%,8%,-3,-2,-31%
Clc1ccc(-c2noc(CN3CCCCC3)n2)cc1,·,·,·,·,·,2%
O=C(NCCc1ccccc1)c1ccc2nc(CCc3ccccc3)oc2c1,·,-2%,·,·,·,·
CCCC(=O)NC1CCCc2c1cnn2-c1ccc(C)c(C)c1 (stereo not drawn),7%,-5%,3.3µM*,27,20*,-18%
CC(=O)Nc1ccc(NC(=O)CSc2ccc(-c3cccs3)nn2)cc1,188%,-7%,253%,4,3,·
CCOc1ccc(C2=Cc3cc(OC)c(OC)cc3C(=C(Cl)Cl)O2)cc1,·,35µM*,?,-11,6,12%
Cn1nnc2cc(C(=O)NC3CC3)ccc21,39%,0%,·,10,6,2%
O=C(OCCN1CCOCC1)c1ccc2c(c1)OCCO2,84%,1%,160%,75*,53*,5%
COc1cccc(C(=O)Nc2ccc3nc(N4CCOCC4)cc(C)c3c2)c1,15µM*,4%,0.47µM*,9,-2,-91%
N/C(CC/C(N)=N/O)=N\O,·,·,·,·,·,2%
O=c1[nH]c(C2CCN(S(=O)(=O)c3ccc([N+](=O)[O-])cc3)CC2)nc2c1nnn2Cc1ccccc1,5.2µM*,-7%,0.15µM*,-3,-6,3%
Cn1c2ccccc2c(=O)c2ccc(C#CC3(N)CCCCC3)cc21,19%,-10%,?,85*,45*,17%
O=C1Cc2ccccc2N1c1ccccc1,·,-4%[11.4 µM],·,-7,-2,11%
CCOC(=O)Cn1c(=N)n(CCOc2ccc(OC)cc2)c2ccccc21,8%,-3%,·,-8,-2,3%
O=C(Nc1ccc2c(c1)OCO2)N1CCOCC1,38%,-15%,·,66*,36*,-2%
COc1cc(OC)c(C(=O)Nc2cc(Cl)ccc2-n2cncn2)cc1OC,5.9µM*,-22%,5.9µM*,·,·,·
O=C(CCS(=O)(=O)c1cc(Br)cc2c1N(C(=O)C1CC1)CC2)N1CCN(c2ccccc2)CC1,·,-21%,·,·,·,·
O=C(c1ccc(F)cc1)c1cc2ccccc2o1,74%,-5%,-21%,41*,26*,-1%
O=C1OC(c2ccc(Br)cc2)=N/C1=C\c1ccco1,17%,-24%,12%,-16,-4,·
CC(=O)C1=C(S(=O)(=O)c2ccc(C)cc2)CS(=O)(=O)C1,5%,·,4%,29,20*,13%
CN1CCC(=O)N([C@H](CN=[N+]=[N-])c2ccccc2)CC1,48%,-28%,-4%,20*,23*,?
O=C1NC2=C(C(=O)CCC2)C(c2cccc([N+](=O)[O-])c2)N1 (stereo not drawn),-6%,0%,?,-7,-3,-3%
SMILES,Pf growth 48h,Sm TGR inh,Pf growth 96h,Shiga inhibitor,CHX counter,NS1 inh
CCOc1ccc(Cn2nnc(C(=O)Nc3cccc(SC)c3)c2N)cc1,·,1%,·,·,·,·
CC(C)(C)c1cc(CCC(=O)NCC2CCCO2)cc(C(C)(C)C)c1O (stereo not drawn),-1%,0%,?,-11,-3,5%
O=C1NC(=O)N(c2ccccc2)C(=O)/C1=C\c1ccc2c3c(cccc13)CC2,2%,25µM*,34%,12,2,9%
CN(C(=O)C1CCC(=O)N(Cc2cccc(F)c2)C1)C1CCCCC1 (stereo not drawn),0%,-8%,32%,121*,87*,10%
CSc1ncccc1C(=O)OCC(=O)c1ccccc1,-15%,0%,41%,11,14,-1%
O=C(NCC1OCCc2ccccc21)c1cc(COc2c(F)cccc2F)on1 (stereo not drawn),34%,16%,13µM*,49*,35*,-1%
COC(=O)c1cc(NC(=O)/C=C/c2ccccc2)ccc1O,130%,17%,35%,121*,48*,-8%
CCC(c1nnnn1C(C)(C)CC)N(CCCO)Cc1cc2cc(C)cc(C)c2[nH]c1=O (stereo not drawn),8.3µM*,?,10µM*,-11,-2,-71%
CCOC(=O)C1CCN(CC(=O)Nc2c(C(=O)OC)[nH]c3ccccc23)CC1,·,3%,-8%,-2,-3,-6%
O=C(NCc1ccco1)c1ccccc1,8%,5%,2%,-3,0,-5%
CCCCN(CC)C(=O)Cn1nc(Cc2ccncc2)c2ccccc2c1=O,?,0%,0%,-5,-2,2%
COc1cc(NC(=O)CCn2cnc3ccccc3c2=O)cc(OC)c1,·,-9%,·,·,·,·
Nc1c(Cl)c(Cl)nc(C(=O)OCC(=O)NCc2ccccc2)c1Cl,-22%,1%,-10%,·,·,·
COc1ccc(S(=O)(=O)NNc2nc(C)cc(C)n2)cc1[N+](=O)[O-],2%,1%,?,7,-1,14%
CC(C)c1ccc(/C=C2\SC(N3CCCC3)=NC2=O)cc1,?,-1%,3.7µM*,7,0,-1%
Cc1csc(NC(=O)c2ccc(S(=O)(=O)N3CCN(C)CC3)cc2)n1,22%,0%,?,58*,32*,6%
CCCNC(=O)CN1CCN(c2cc3ccccc3c(Cl)n2)CC1,?,-28%,?,1,-2,-38%
Cc1sc(NC(=O)CSc2nnc(-c3ccc(F)cc3)o2)c(C#N)c1C,-13%,-22%,9.3µM*,16,6,5%
CCc1cc(C(c2ccc(F)cc2)N2CCOCC2)c(NC(=O)c2ccccc2)s1 (stereo not drawn),?,4µM*,72%,21,16,-19%
CCC1=NN(C(=O)c2ccc(C)cc2)C(O)(c2ccc(Br)cc2)C1 (stereo not drawn),11%,-4%,13µM*,44*,39*,-15%
CS(=O)(=O)c1ccc(Cl)c(C(=O)O)c1,35%,17%,3.7µM*,-13,7,1%
O=C(NCc1ccco1)C1CCN(C(=O)N2CCOc3ccc(Cl)cc32)CC1,·,-3%,·,·,·,·
CC1CCc2c(sc(/N=C/N(C)C)c2C#N)C1 (stereo not drawn),115%,-6%,133%,60*,37*,3%
